Compound activity (PubChem BioAssay)
An excerpt weighted towards active compounds, which were near 2.2% of everything screened.
TMEM16A act – activators or potentiators of mouse TMEM16A chloride channel; Q8BHY3; HEK293 TMEM16A/YFP-H148Q/I152L, iodide quench fluorescence; active compounds read low; B-score at 10 µM; hit rate 0.3% among 340,000;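 active = fluorescence-ratio B-score plate-corrected deviation score at least 3 library SD below zero, with starting fluorescence score within 5 deviations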;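 note: channel opened by trigger with iodide after compound preincubation; score built on the fluorescence ratio of max minus min over baseline; more negative score means more quench and so TMEM16A activation or potentiation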
CHO-K1 Ca antag – counter-screen for M1 antagonists: effect in parental CHO-K1 cells. ATP-induced calcium, Fluo-8 fluorescence. inhibition, % at 3 µM. hit rate 0.6% among 360,000;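 active = inhibition above a per-plate cutoff, the plate's mean sample inhibition plus 3 SD, cut at about 24% in these data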;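 note: 0% = DMSO plus EC80 ATP and 100% = DMSO alone without ATP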
CHO-K1 Ca ag – counter-screen for M1 agonists: effect in parental CHO-K1 cells. activation, % at 3 µM. AID 602248. Fluo-8 calcium fluorescence; scaled to maximal ATP response, vehicle zero. hit rate 0.48% among 360,000; in the data active = activation above about 15%;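 note: untransfected CHO-K1 host cells lacking M1 receptor as counterscreen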
NTR1 ag – activates human neurotensin receptor 1; NTR1-U2OS beta-arrestin-GFP spot imaging, agonist mode; activation, % at 20 µM; P30989; AID 493036; hit rate 0.17% among 330,000;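 active = activation at or above 40% of the spot to cytoplasm intensity ratio, with at least 20 cells analyzed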;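 note: 0% = DMSO without peptide and 100% = 100 nM NTR1 peptide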
Target sequence (P30989 whole entry, looked up): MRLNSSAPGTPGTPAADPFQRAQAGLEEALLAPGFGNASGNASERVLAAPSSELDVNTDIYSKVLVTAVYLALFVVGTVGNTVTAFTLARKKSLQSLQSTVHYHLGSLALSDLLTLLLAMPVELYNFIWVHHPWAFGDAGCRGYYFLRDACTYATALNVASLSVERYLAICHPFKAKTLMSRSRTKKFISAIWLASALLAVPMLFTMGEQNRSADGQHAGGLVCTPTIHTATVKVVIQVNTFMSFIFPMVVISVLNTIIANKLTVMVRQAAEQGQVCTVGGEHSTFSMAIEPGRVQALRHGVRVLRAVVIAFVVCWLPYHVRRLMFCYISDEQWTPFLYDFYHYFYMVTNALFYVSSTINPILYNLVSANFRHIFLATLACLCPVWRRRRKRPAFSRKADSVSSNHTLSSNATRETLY
ANO1 block – inhibitors of mouse TMEM16A calcium-activated chloride channel. HEK293 TMEM16A/YFP iodide influx fluorescence, ionomycin. hit rate 1.2% among 310,000. Q8BHY3. normalized B-score (activity score, 25-100; higher = stronger inhibition) at 10 µM;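 active = ratio plate-corrected score three or more library SD toward inhibition, starting fluorescence score within five deviations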;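 note: score derived from kinetic fluorescence span divided by baseline fluorescence per well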
M1 PAM parental – nonselective activator or artifact in parental CHO-K1 calcium assay. ATP EC20, Fluo-8 calcium fluorescence; 0% at ATP EC20, 100% at ATP max. activation, % at 3 µM. hit rate 0.02% among 360,000;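 active = activation above the run cutoff, the mean activation of all test compounds plus 3 SD, cut at about 40% in these data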;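 note: peak over basal fluorescence ratio in a 140 s read after ATP addition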
* = called active by the depositor; i = inactive; . = no result given.

SMILES	TMEM16A act	CHO-K1 Ca antag	CHO-K1 Ca ag	NTR1 ag	ANO1 block	M1 PAM parental
Cc1cccc(C2(c3cccc(C)c3)CC2C(=O)Nc2ccc([N+](=O)[O-])cc2O)c1 (stereo unspecified)	i	25.6*	6.4	19.8	100*	-11.2
CCOc1ccccc1N1CCN(CC(=O)NCCc2ccc(S(N)(=O)=O)cc2)CC1	-5.45*	-4.3	-0.2	-0.6	i	12.9
CC1(C(=O)NCc2cccc(Cl)c2)Cc2c(-c3cccc(C(N)=O)c3)ccnc2O1 (stereo unspecified)	.	3.8	0.6	.	.	3.6
O=C(Nc1cccc(Cl)c1)Nc1csc([N+](=O)[O-])c1	i	20.2	15.8*	15.8	i	-5.5
CCCc1nc2c(C)cc(Br)cn2c1Cc1ccc(OC)cc1C	.	-16.9	1.5	.	.	12.0
COc1ccccc1OCCCCOc1ccccc1F	i	-4.4	-0.7	-0.2	i	6.5
CCOCc1nnc(NC(=O)C2c3ccccc3Oc3ccccc32)s1	i	7.1	20.3*	5.5	i	16.4
O=C(COc1ccc(Br)cc1)N1CCN(c2ncccn2)CC1	i	-10.4	1.6	1.8	.	6.5
Clc1ccc(CSC2=NCCCN2)cc1Cl	i	-7.5	0.8	-0.2	i	25.2
COc1ccc(OC)c(C(=O)COC(=O)COc2ccccc2F)c1	i	22.0	-0.6	2.4	.	-6.3
CCc1ccc(NC(=O)CO/N=C(\C)c2cc3ccccc3o2)cc1	i	-10.3	0.7	1.5	100*	10.0
CSc1ncnc2c1ncn2CCCN1CCN(c2ccccn2)CC1	.	-8.6	0.4	.	.	16.9
CC1CCCCC12NC(=O)N(CC(=O)OCc1cccc(F)c1)C2=O (stereo unspecified)	-19.6*	-1.0	1.8	-0.9	.	16.8
COc1ccccc1N(CC(=O)NCCSCc1ccccc1)S(=O)(=O)c1ccc(C)cc1	i	-2.8	0.2	8.6	25*	-4.1
COc1ccccc1C(=O)NC(=S)NNC(=O)c1sc2ccccc2c1Cl	-7.78*	-2.7	0.3	11.4	100*	2.9
COc1cccc(CN2CCC2(C)C(=O)NCc2cccc(C(F)(F)F)c2)c1OC (stereo unspecified)	.	-10.4	5.0	.	.	12.4
Cc1c(/C=N/NC(=O)c2sc3ccccc3c2Cl)cnn1C	i	25.7*	0.5	-3.8	i	2.8
COc1cc2c(cc1OC)C(c1ccc(-c3ccccc3Cl)o1)=NCC2	i	-19.4	4.5	58.2*	i	22.1
NC(=O)c1ccc(NC(=O)CSc2nncn2-c2ccccc2)cc1	i	-12.4	0.8	3.1	i	12.8
CCN(CC)c1ccc(C(=O)NNC(=O)C2CSC3(C)CCC(=O)N23)cc1 (stereo unspecified)	i	-14.6	-0.6	-0.3	.	-5.5
CN(C)CCCN(C(=O)CCc1ccccc1)c1nc2c(F)cccc2s1	i	0.5	17.9*	1.1	i	20.5
CCN(CC)S(=O)(=O)c1ccc(N2CCOCC2)c(NC(=O)c2[nH]c(C)c(C(C)=O)c2C)c1	i	-4.5	1.6	0.4	.	-0.1
Cc1ccc(S(=O)(=O)/N=C2\C=C(NS(=O)(=O)c3ccccc3)C(=O)c3ccccc32)c(C)c1	i	-2.0	0.4	.	.	-14.4
Cn1nc(C(C)(C)C)cc1C(=O)NCc1ccc(N2CCCC2=O)cc1	i	28.9*	11.2	-0.3	i	-7.9
Cc1ccc(-c2nc3cccnc3o2)cc1NC(=O)COc1ccc(Cl)cc1C	i	21.0	0.0	5.8	i	-8.4
SMILES	TMEM16A act	CHO-K1 Ca antag	CHO-K1 Ca ag	NTR1 ag	ANO1 block	M1 PAM parental
C#CCOCCOCCOCCNc1nc(N2CCN(C(=O)CCCCCCCCCCNC(=O)[C@H]([C@@H](C)CC)n3cc(CCCCCN)nn3)CC2)nc(N2CCN(C(=O)CCCCCCCCCCNC(=O)[C@H](CO)n3cc(CCCCCN)nn3)CC2)n1	-16.9*	-13.7	1.5	8.4	25*	5.0
c1ccc(COc2ccc(Nc3ncnc4nc[nH]c34)cc2)cc1	i	24.5*	1.4	1.2	i	-0.4
CCc1nnc(NC(=O)c2ccc(Cl)c(S(=O)(=O)N3CCc4ccccc43)c2)s1	i	10.4	4.9	3.6	100*	-1.4
Cc1ccc(C(=O)NNC(=S)NC(=O)c2ccco2)cc1	i	2.1	20.6*	-0.2	i	-8.5
CCC(C)N1CCNCC1 (stereo unspecified)	i	25.1*	-0.1	-0.7	i	-14.4
CC1(c2ccccc2)NC(=O)N(CC(=O)Nc2ccc3c(c2)OCO3)C1=O (stereo unspecified)	i	-6.0	1.1	2.0	i	13.7
COc1ccc2c(c1)C(CC(C)=O)N(c1ccc(-c3cccs3)cc1)C(c1ccsc1)=C2 (stereo unspecified)	.	-6.7	0.2	.	.	-0.4
CCOC(=O)C1=C(c2ccccc2)NC(=O)NC1c1ccc(O)c(OCC)c1 (stereo unspecified)	i	-10.8	0.1	2.3	i	-0.9
COCCNC(=O)C1CCCN(C(=O)c2nc3ccccc3s2)CC1 (stereo unspecified)	.	-11.9	0.7	.	.	12.3
CCOC(=O)C1(CCCCCCOc2ccc(Cl)cc2)CO1 (stereo unspecified)	.	.	.	-0.6	25*	.
C=CC[C@@H](CC(=O)N[C@@H](CO)Cc1ccccc1)C(=O)NCCOC(=O)[C@@H](CC=C)Cc1ccc(F)cc1	.	23.9*	0.1	0.7	.	-13.7
Cc1ccccc1N1C(=O)C2ON(c3ccccc3)C(c3ccco3)C2C1=O (stereo unspecified)	i	5.2	15.8*	-0.9	i	4.5
Cc1ccc(NC(=O)CSc2ccc(S(=O)(=O)N3CCCC3)cn2)cc1F	i	-1.8	16.1*	5.4	.	14.8
COC(=O)Cc1ccc(NC(=O)c2ccc(C(C)(C)C)cc2)cc1	i	-18.2	2.1	4.8	100*	18.6
C[C@H]1CN([C@@H](C)CO)C(=O)c2cc(C#CC3(O)CCCC3)cnc2O[C@H]1CN(C)C(=O)C1CC1	.	-12.9	0.5	.	.	19.1
CN(C)CCCN(C(=O)CCOc1ccccc1)c1nc2c(F)cccc2s1	i	-3.7	1.6	.	.	12.9
COc1ccc([C@H]2C[C@@H](n3cc(-c4ccc(F)cc4)nn3)[C@H](O)CN2C(=O)C2CCCCC2)cc1	.	-1.1	-0.3	.	.	7.0
CC(=O)c1cc(Cl)ccc1OCc1cccc(S(=O)(=O)N2CCOCC2)c1	i	5.5	16.4*	2.8	i	-3.5
C=CCOc1ccc(/C=C/C(=O)OCC(=O)N(C)CC(=O)Nc2ccccc2Cl)cc1	i	24.3*	2.1	0.1	i	-14.3
O=C(CSc1ccccc1Cl)N1CCC(c2nc3ccccc3s2)CC1	i	-9.2	5.8	3.6	100*	16.1
CCCCN(CCCNC(=S)NCCCc1cnc[nH]1)c1ccc(Br)cn1	.	-2.5	0.3	.	.	7.0
COc1ccc2[nH]cc(CCNS(=O)(=O)c3ccc(C)cc3)c2c1	i	2.4	26.1*	4.4	i	13.5
